Source: the supplement of paper PMC6555819

tested on: PPARg:RXRa DBDmut IVT, anti-RXR (DBD mutation: RXRa K156A/R161A, NR concentration 270 nM, RXRa partner concentration 90 nM); assay: PBM binding z-score (relative to random genomic background probes); higher = stronger binding; sequences stand for … in GC…GCGATTGACAGCGTAGAATGAAGG
How it was run: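 Antibodies against each partner of ligand-free nuclear receptor dimers (one per run) detected binding on custom Agilent 4×180K protein-binding microarrays after 1 h incubation. The double-stranded probes had 34-nt variable regions carrying direct-repeat seeds, single-nucleotide variants, half-site ablations and random human genomic background sequences. Binding z-scores, from regression-normalized fluorescence, use the random background probes as reference.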

| Sequence | PBM binding z-score |
| --- | --- |
| CCTACTGGGCCATTCAGAGGTCATTTATCATATG | 3.98 |
| CCGAGTAGCTTATGGGGCATTCAGGCAACGGTGA | 0.454 |
| CCTACTGGGCCATTTAGAGGTCATTGATCATATG | 3.95 |
| CGAACGAGGGCATGAGTTGGTAGCAAATGCCGAT | 2.72 |
| TATACAGGTTCAAAGGCCAGAGTACGAATGTCGA | 0.255 |
| CCGACTCGGGCAAGGTTACCATAACGCACAGCCA | 0.68 |
| CCTACCGGGCCACGAAAGGTCATTGATTCAGTGA | 0.938 |
| TGAATGAGGTTAAAGATCAGAGAACGTGGCGTCG | 1.89 |
| TCCGCTAGGTCAACGATGGTCAGCTAATCTGCTA | 3.72 |
| GCGACTGGGGCAAAGCAGGTTACCAAAAGGTTGG | 4.78 |
| CCTACTGGGCCATCAGGTAATTGATATCAACGTT | 4.07 |
| TCATATAAGTAAATGCTAGGTGAAAGTCCGATCT | 3.04 |
| CCGAGTAGGTTATGGGGCACTCAGGCAACGGTGA | 3.14 |
| TCTTGTAGATCATTAGAGGTTAAGAAAGTGCGCT | 1.84 |
| ATATGTAGGTTAAGGGTCATTGAGGTTGGTTCGC | 7.14 |
| ACTAGCAGGCCAAGGGGCACTCAAGATTAGTCCG | 0.959 |
| TAGCCGAGGTCAGATCGGGCCAGTATACGCTATA | 0.468 |
| GCGACAGGGGCAAAGCAGGTTACCATAAGGTTGG | 0.177 |
| CCTTACGGGTCACTGATAGGTTATAGCATTTGGA | 3.46 |
| CCTACTGGGCCCCGAAAGGTCATTGATTCAGTGA | 0.503 |
| ACTATTAGTTGACATAGGGCAACCGATACGACGC | 0.444 |
| CTTGCTAGGTCATGGTCAGCTAATCTACAGTATG | 4.97 |
